Bioassay records (PubChem)
This is a sample that favours compounds with a hit; in the whole collection about 19% have one here.
HT1080NT lethal = qHTS for induction of synthetic lethality in tumor cells producing 2HG: qHTS for the HT-1080-NT fibrosarcoma cell line | HT-1080-NT fibrosarcoma viability, CellTiter-Glo ATP luminescence, 48 h | Potency, µM (doses to about 46.1 µM), inactives show top-dose activity, negative = less viability, hits mostly cytotoxic | AID 686970, 2013 | 360,000 compounds, 1.6% hits;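 further: NT is the 2HG producing partner of a matched IDH1 knockdown line; potency means the concentration at half of the fitted maximal effect; 0% = DMSO-treated cells and -100% = media-only wells without cells; nearly all actives have a fitted effect of over 55% in size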
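Compounds were tested in concentration-response format on HT-1080-NT cells for 48 hours at 37 degrees C. Cell viability came from CellTiter-Glo luminescence; curves were classified by r2, response magnitude and activity.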
IL-1B inflam inh = qHTS for Inhibitors of Inflammasome Signaling: IL-1-beta AlphaLISA Primary Screen. THP-1 LPS/ATP IL-1B secretion, AlphaLISA, 16 h; active compounds read low. activity change, % at 57.5 µM. 360,000 compounds, 4.7% hits. AID 743279, 2014; in the data active means activity change below about -50%; inconclusive means mostly about -30% to -49%
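THP-1 cells pretreated 1 hr with compounds (up to 57.5 uM final), then stimulated with LPS (250 ng/mL final) plus ATP (1.25 mM final); secreted IL-1B measured by AlphaLISA after 16 hr, decreased signal indicating inhibition.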
HT1080 IDH1KD tx = qHTS for induction of synthetic lethality in tumor cells producing 2HG: qHTS for the HT-1080-IDH1KD cell line. HT-1080 IDH1 knockdown viability, ATP luminescence, 48 h. Potency, µM (highest dose often 46.1 µM), without a hit: at the highest dose activity, negative = toxicity, most hits filed as cytotoxic. 360,000 compounds, 2% hits;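 further: potency means the concentration at half of the fitted maximal effect; 0% = DMSO wells and -100% = cell-free medium wells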
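Assay cells: HT-1080 with IDH1 knockdown, 750 per well, RPMI/5% FBS. Exposure: 48 h at 37 °C following 2 h pre-incubation. Read: CellTiter-Glo luminescence; fitted concentration-response, curve class assigned.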
TDP1 cell noCPT = qHTS for Inhibitors of human tyrosyl-DNA phosphodiesterase 1 (TDP1): qHTS in cells in absence of CPT; DT40 Tdp1-/- hTDP1 cells, no CPT, ATP luminescence, 48 h; Potency, µM (highest dose often 46.2 µM), for the others: at the highest dose activity change, negative = growth inhibition, hits mostly inhibitors; 420,000 compounds, 15% hits; AID 686978, 2013; further: potency means the concentration at half of the fitted maximal effect; nearly all actives have a fitted effect of over 55% in size
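Readout: luminescence from CellTiter-Glo after 30 min in the dark at RT. Cells: DT40 Tdp1-/- with stable hTDP1, 400/well. Exposure: compounds alone, ≥48 hr, 37 °C.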
TDP1 cell CPT = qHTS for Inhibitors of human tyrosyl-DNA phosphodiesterase 1 (TDP1): qHTS in cells in presence of CPT | 420,000 compounds, 12% hits | AID 686979, 2013 | chicken DT40 Tdp1-/-;hTDP1 cells + 20 nM CPT, ATP luminescence, 48 h | Potency, µM (doses to about 46.2 µM), for the others: at the highest dose activity change, negative = growth inhibition, hits mostly inhibitors; further: potency means the concentration at half of the fitted maximal effect; nearly all actives have a fitted effect of over 55% in size
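Cell growth measured by CellTiter-Glo luminescence after a minimum 48 h, 37 C compound exposure with 20 nM CPT in Tdp1-knockout DT40 cells stably expressing hTDP1, seeded 400/well; qHTS titration format.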
* hit, by the source's call. Unless noted, the call rests on the fitted dose curve; in most records, active means well fitted curve in the direction sought with a large enough effect; inconclusive means small, poorly fitted or top-dose-only effect, or another doubt; inactive means no such curve, though single readings can be large; an effect the other way counts as inactive or inconclusive. Unless noted, on the % scale 0 is the no-effect control and ±100 the full control effect.

Screening COC(=O)c1sc(NC(=O)c2cc(-c3ccccc3)nc3ccccc23)c(C#N)c1C returned HT1080NT lethal inconclusive, IL-1B inflam inh 7, HT1080 IDH1KD tx inconclusive, TDP1 cell noCPT 7.3µM* and TDP1 cell CPT 8.2µM*.
For O=C(/C=C/c1ccc2c(c1)OCO2)NCCSCc1cccc(Cl)c1 the results were HT1080NT lethal -25%, IL-1B inflam inh -7, HT1080 IDH1KD tx inconclusive, TDP1 cell noCPT -19% and TDP1 cell CPT -20%.
CCOc1ccc(-c2nnn(CC(=O)c3ccc4c(c3)OCCO4)n2)cc1 was read as HT1080NT lethal 1%, IL-1B inflam inh 4, HT1080 IDH1KD tx -11%, TDP1 cell noCPT 16µM* and TDP1 cell CPT inconclusive.
`Cc1ccc(N(C(=O)c2nsc(Cl)c2Cl)C(C(=O)NC2CCCC2)c2ccc(O)cc2)cc1C` (configuration not stated) gave HT1080NT lethal inconclusive, IL-1B inflam inh -65*, HT1080 IDH1KD tx -29%, TDP1 cell noCPT inconclusive and TDP1 cell CPT inconclusive.
For COc1ccc(OC)c(S(=O)(=O)NCc2ccc3c(c2)CCN3C(=O)c2cccc(C)c2)c1 the results were TDP1 cell noCPT 2.6µM* and TDP1 cell CPT 2.6µM*.
Cc1cccc(C)c1NC(=O)CCCSc1nnc(-c2ccc(Cl)cc2)n1-c1ccccc1 was read as HT1080NT lethal -6%, IL-1B inflam inh inactive, HT1080 IDH1KD tx inconclusive, TDP1 cell noCPT 16µM* and TDP1 cell CPT 23µM*.
Screening O=C(O)c1ccc(NC(=O)c2cn(-c3ccccc3)nc2-c2cccc(Cl)c2)cc1 returned HT1080NT lethal inconclusive, IL-1B inflam inh 21, HT1080 IDH1KD tx inconclusive, TDP1 cell noCPT 3.7µM* and TDP1 cell CPT inconclusive.
Screening CCC(C(=O)NCCCN1CCCCCC1)n1nc(C)c2sc3ccccc3c2c1=O (configuration not stated) returned HT1080NT lethal -2%, IL-1B inflam inh 0, HT1080 IDH1KD tx -4%, TDP1 cell noCPT 26% and TDP1 cell CPT -1%.
`CC(C)(C)S(=O)N1Cc2ccc(CO)cc2[C@@H]1CCO` (some centres not stated) gave HT1080NT lethal 1%, IL-1B inflam inh 3, HT1080 IDH1KD tx 10%, TDP1 cell noCPT -4% and TDP1 cell CPT inconclusive.
For CNC(=O)CSc1nnc(-c2cccc(S(=O)(=O)N3CCOCC3)c2)n1-c1ccc(F)cc1 the results were HT1080NT lethal 1%, IL-1B inflam inh 24, HT1080 IDH1KD tx -4%, TDP1 cell noCPT -3% and TDP1 cell CPT -13%.
`Cc1ccccc1C(=O)N1CCC(n2nccc2NC(=O)CCOc2ccccc2)CC1` gave HT1080NT lethal 0%, IL-1B inflam inh -6, HT1080 IDH1KD tx 1%, TDP1 cell noCPT -27% and TDP1 cell CPT inconclusive.
For CC1(C)COC(c2cccc([N+](=O)[O-])c2)OC1 the results were HT1080NT lethal 18%, IL-1B inflam inh -8, HT1080 IDH1KD tx 11%, TDP1 cell noCPT -2% and TDP1 cell CPT -10%.
`Cc1ccc(OCC(=O)N2CCC(C)CC2)c([N+](=O)[O-])n1` gave HT1080NT lethal 3%, IL-1B inflam inh 7, HT1080 IDH1KD tx 6%, TDP1 cell noCPT 0% and TDP1 cell CPT -8%.
Screening Cc1ccc(CN2CCN(c3cccc4[nH]ccc34)CC2)cc1 returned HT1080NT lethal -3%, IL-1B inflam inh 27, HT1080 IDH1KD tx -18%, TDP1 cell noCPT inconclusive and TDP1 cell CPT 16µM*.
For CC1CCN(C(=O)c2ccc3ccccc3c2)CC1 the results were HT1080NT lethal -1%, IL-1B inflam inh 7, HT1080 IDH1KD tx -3%, TDP1 cell noCPT -6% and TDP1 cell CPT -12%.
`CCC(C(=O)N(C)Cc1ccccc1)n1nc(C)c2sc3ccccc3c2c1=O` (configuration not stated) gave TDP1 cell noCPT 16µM* and TDP1 cell CPT inconclusive.
For O=C(O)CCC(=O)N1CCc2cc(S(=O)(=O)NCc3ccc(F)cc3)ccc21 the results were TDP1 cell noCPT -9% and TDP1 cell CPT -5%.
`COc1ccc(-c2noc(CN(C)Cc3ccccc3)n2)cc1` gave HT1080NT lethal 9%, IL-1B inflam inh 24, HT1080 IDH1KD tx 7%, TDP1 cell noCPT 18µM* and TDP1 cell CPT -16%.
For CC1(C)C=Cc2c(c3c(c4c(=O)c(-c5ccc(O)cc5)coc24)OC(C)(C)CC3)O1 the results were HT1080NT lethal 12%, IL-1B inflam inh inconclusive, HT1080 IDH1KD tx inconclusive, TDP1 cell noCPT 26µM* and TDP1 cell CPT 18µM*.
For CCOC(=O)C1CCN(C(=O)Cn2c(=O)cc(C)c3c(C)nn(C)c32)CC1 the results were TDP1 cell noCPT 18µM* and TDP1 cell CPT 26µM*.
CC(C)COC(=O)N1CCCCC1c1cc(C(=O)N2CCOCC2)no1 (configuration not stated) was read as HT1080NT lethal 19%, IL-1B inflam inh 55, HT1080 IDH1KD tx 1%, TDP1 cell noCPT -12% and TDP1 cell CPT -2%.
Screening CCOc1ccc(C(C(=O)NCC2CCCO2)N(Cc2cccnc2)C(=O)c2snc(C(N)=O)c2N)cc1 (configuration not stated) returned HT1080NT lethal 18%, IL-1B inflam inh -3, HT1080 IDH1KD tx 20%, TDP1 cell noCPT -14% and TDP1 cell CPT 7%.
CCOC(=O)c1oc2c(c1C)-c1nn(Cc3ccc(Cl)cc3)cc1CC2 was read as TDP1 cell noCPT 21µM* and TDP1 cell CPT 16µM*.
`CC1(C(=O)NS(=O)(=O)C2CC2)CCCN(C(=O)c2cccc(OC(F)(F)F)c2)C1` (configuration not stated) gave HT1080NT lethal 1%, IL-1B inflam inh -64*, HT1080 IDH1KD tx 18%, TDP1 cell noCPT 3.7µM* and TDP1 cell CPT inconclusive.
For CC(C)(C)N(NC(=O)Nc1ccc(Cl)c(Cl)c1)C(=O)c1ccccc1 the results were HT1080NT lethal 21µM*, IL-1B inflam inh -51*, HT1080 IDH1KD tx 18µM*, TDP1 cell noCPT 18µM* and TDP1 cell CPT 18µM*.
COc1ccccc1N(CC(=O)NC1CCCC1)C(=O)c1csnn1 was read as HT1080NT lethal 15%, IL-1B inflam inh 5, HT1080 IDH1KD tx 21%, TDP1 cell noCPT inconclusive and TDP1 cell CPT 2%.
